# Compound activity as filed in PubChem.
# Only some compounds are listed: those with a hit (about 10% of all), similar ones and a draw of the others.
# HP1b binding inh – HP1-beta chromodomain-methylated histone interaction inhibition; AID 540317; actives 0.56% (n = 390,000); AlphaScreen HP1-beta / biotin-H3K9me3 peptide binding; Potency, µM (top dose mostly 114 µM), for inactives: at the highest dose activity change, negative = inhibition, hits mostly inhibitors; also: potency is read from the fitted curve at half-maximal effect; nearly all actives have a fitted effect of over 70% in size
# Target sequence (P83916 whole entry, looked up): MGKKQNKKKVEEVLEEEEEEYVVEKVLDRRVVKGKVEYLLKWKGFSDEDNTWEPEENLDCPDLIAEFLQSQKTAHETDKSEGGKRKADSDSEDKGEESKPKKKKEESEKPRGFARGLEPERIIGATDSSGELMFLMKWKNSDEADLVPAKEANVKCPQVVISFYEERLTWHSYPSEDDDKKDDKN
#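 HP1-beta protein (50 nM final) preincubated 30 min at room temperature with biotinylated H3(1-18)K9me3 peptide (50 nM) in PBS pH 7.4, 0.01% Tween-20, then compound added for 30 min. AlphaScreen streptavidin donor/nickel chelate acceptor beads (10 ug/mL final), 30 min dark, luminescence read.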
# CtBP-E1A blk – blocks the CtBP interaction with E1A. AlphaScreen GST-E1A/His-CtBP binding, 1536-well; hits give low values. activity change, % (concentration not given with the values). actives 0.49% (n = 340,000). AID 651724; in the data active = activity change below about -65%; inconclusive = mostly about -30% to -63%; also: % is scaled to controls: 0 for no effect and ±100 for the full control effect
#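 In 5 uL wells, 23 nL compound meets equimolar GST-E1A and His-CtBP (5X stock 125 nM each) for 2 h, 37 °C. Beads (5X, 50 ug/mL) then 1 h, 37 °C, dark.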
# BAZ2B inh – blocks human BAZ2B. Q9UIF8. AlphaScreen BAZ2B-H3K14Ac peptide displacement. Potency, µM (highest dose often 114 µM), for the others: at the top dose activity change, negative = inhibition, usual class: inhibitors. actives 4.4% (n = 360,000). AID 504333; also: potency is read from the fitted curve at half-maximal effect; % is scaled to controls: 0 for no effect and ±100 for the full control effect; nearly all actives have a fitted effect of over 60% in size
#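 AlphaScreen displacement of biotin-H3(5-23)K14Ac peptide (50 nM final) from BAZ2B (50 nM final) in PBS pH 7.4, 0.01% Tween-20; complex preformed 30 min RT, then compounds (top 110 uM) 30 min RT, beads 20 min dark.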
# Six1-Eya2 blk – Six1/Eya2 interaction inhibition; Q15475+O00167; AlphaScreen GST-Six1/His-Eya2 binding, biochemical; hits give low values; activity change, % (no concentration beside the values); actives 0.56% (n = 360,000); in the data active = activity change below about -65%; inconclusive = mostly about -30% to -63%; also: % is scaled to controls: 0 for no effect and ±100 for the full control effect
#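 Homogeneous AlphaScreen proximity assay pairing GST-Six1 with His-tagged Eya2 (added as 5X mix: 250 nM and 500 nM) in 50 mM Tris pH 8.0, 300 mM NaCl, 1 mM TCEP. Glutathione donor and nickel acceptor beads; 1 h, 37 °C, dark.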
# G9a block – inhibitors of human histone lysine methyltransferase G9a | Q96KQ7 | Potency, µM (highest dose often 102 µM), for inactives: top-dose activity, negative = inhibition, usual class: inhibitors | G9a H3K9 monomethylation, AlphaScreen, 2 h | AID 504332 | actives 8.8% (n = 350,000); also: potency is read from the fitted curve at half-maximal effect; % is scaled to controls: 0 for no effect and ±100 for the full control effect; nearly all actives have a fitted effect of over 75% in size
# Target sequence (Q96KQ7 913-1193 limits assumed): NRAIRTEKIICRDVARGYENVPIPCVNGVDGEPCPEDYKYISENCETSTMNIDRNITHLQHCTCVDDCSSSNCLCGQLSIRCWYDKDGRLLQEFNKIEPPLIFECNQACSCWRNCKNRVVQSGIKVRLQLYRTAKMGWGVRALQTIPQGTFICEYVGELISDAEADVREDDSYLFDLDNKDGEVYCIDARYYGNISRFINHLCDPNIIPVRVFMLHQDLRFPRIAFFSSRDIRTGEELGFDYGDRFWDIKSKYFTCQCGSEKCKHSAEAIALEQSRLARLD
#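 Quantitative HTS format: methyltransferase activity on a biotin-tagged H3K9 peptide is measured by AlphaScreen, using a rabbit anti-monomethyl-H3K9 antibody with streptavidin donor and anti-IgG acceptor beads. Final levels are 20 nM enzyme, 500 nM peptide, 20 uM SAM; 2 h RT.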
# JMJD2A Tudor – blocks the human JMJD2A Tudor domain; O75164; AlphaScreen JMJD2A-Tudor / H3K4me3 peptide binding; AID 504339; actives 4.4% (n = 390,000); Potency, µM (top dose mostly 114 µM), inactives show at the top dose activity change, negative = inhibition, most hits filed as inhibitors; also: potency is read from the fitted curve at half-maximal effect; % is scaled to controls: 0 for no effect and ±100 for the full control effect; nearly all actives have a fitted effect of over 50% in size
# An asterisk follows results filed as active; ? = inconclusive; · = not tested or not shown; ! = not active in a repeat; [ ] = another dose, or the depositor's remark. Unless noted, calls follow the shape of the dose curve; as a rule, active = well fitted inhibition curve with a large enough effect; inconclusive = small, poorly fitted or top-dose-only effect; inactive = no such curve, though single readings can be large or run the other way.
SMILES,HP1b binding inh,CtBP-E1A blk,BAZ2B inh,Six1-Eya2 blk,G9a block,JMJD2A Tudor
CCCCN(C)c1c(C)nc2ccc(C(=O)N(C)CCN(C)C)cn12,·,-16,·,-4,·,·
CC(=O)N1CCc2c(sc(NC(=O)c3cccc(N4C(=O)CCC4=O)c3)c2C(N)=O)C1,26%,-9,-27%,-7,45µM*,0%
Cc1ccc([N+](=O)[O-])cc1S(=O)(=O)Nc1cccc(-c2ccc(N3CCCC3)nn2)c1,2%,-4,?,-26,14µM*,-28%
CCc1cc(C(=O)OC)c(NC(=O)CCC(=O)O)s1,?,11,8%,1,14µM*,-12%
Cc1ccc(S(=O)(=O)c2nnn3c2nc(NCc2ccc4c(c2)OCO4)c2sccc23)cc1,7%,·,-3%,·,-9%[59 µM],-22%
O=C(Nc1cccc(S(=O)(=O)N2CCOCC2)c1)c1ccc2c(=O)n3c(nc2c1)CCCCC3,11%,-5,-7%,-6,5%,-23%
C[C@@H]1NC(=O)c2cc([N+](=O)[O-])cc(I)c2NCCCC[C@@H](C(N)=O)NC(=O)[C@H](CC(N)=O)NC1=O,33%,3,?,0,32µM*,-20%
CCn1c(C(=O)N2CCC(C(=O)N3CCN(c4ccccn4)CC3)CC2)cc2sccc21,17%,-7,-25%,-2,-13%[59 µM],-26%
COc1ccc(/C=C/c2n[nH]c(=O)c(C#N)c2C)cc1,0%,-1,1%,-1,45µM*,-10%
Cc1ccc(CCNC(=O)CCCc2nnc3n(C)c(=O)c4sccc4n23)cc1,20%,·,1%,·,7%[59 µM],-15%
CC(C)C(C(=O)NC1CCCC1)N1CCN(c2ncccc2C#N)CC1 (stereo unspecified),·,-13,·,5,·,·
O=C(CCCN1C(=O)CCC1=O)Nc1ccccc1F,5%,5,?,1,56µM*,-18%
COc1ccc(OC)c(Nc2nc(-c3cccs3)cs2)c1,-27%,8,?,-20,?,?
O=C(c1ccccc1)N1CCCC(C(=O)N2CCN(c3ccccc3)CC2)C1 (stereo unspecified),-3%,1,-3%,-3,?,50µM*
CCS(=O)(=O)Nc1cccc(-c2cn3c(n2)SCC3)c1,12%[57 µM],·,-37%,0,-16%,-6%
CCCc1n[nH]c(=O)c2c1nnn2Cc1ccccc1F,14%,2,4%,-1,10%,-15%
NC(N)=NC(=O)c1nc(Cl)c(N2CCCCCC2)nc1N,-18%,-8,?,-1,50µM*!,?
COc1c(C)cc(S(=O)(=O)NCCc2c(C)[nH]c3ccccc23)c(C)c1C,-19%,·,40µM*,·,?,?
COc1cc(Cl)c(C)cc1NC(=O)Cn1ncc2c3ccccc3n(Cc3ccccc3)c2c1=O,1%,·,-4%,·,5%[59 µM],-22%
O=C(c1ccccc1)c1cc2c(cc1[N+](=O)[O-])OCCO2,15%,-4,?,-10,?,-8%
Cc1occc1-c1nnc(SCC(=O)NCC2CCCO2)n1C (stereo unspecified),-6%,5,-3%,1,-10%[59 µM],56µM*
CN(Cc1ccco1)c1ncnc2ccc(-c3ccc4c(c3)OCO4)cc12,1%,·,-10%,·,-4%[12.7 µM],?
Cc1ccc(C)n1-n1c(C)nc2sc(-c3ccccc3)cc2c1=O,-22%,-17,?,?,14µM*,?
CCN1/C(=C/c2ccc3cc(C)ccc3[n+]2CC)Sc2cc(C)c(C)cc21,?,-20,45µM*,-12,14µM*,?
Cc1cn2c(=O)cc(COc3ccc(C(C)(C)C)cc3)nc2s1,37%,·,-5%,·,9%[59 µM],-13%
SMILES,HP1b binding inh,CtBP-E1A blk,BAZ2B inh,Six1-Eya2 blk,G9a block,JMJD2A Tudor
CC1=CC(C)(C)Nc2ccc(OC(=O)c3ccco3)cc21,-13%,4,50µM*,-18,?,?
CC(C)CCOCC(O)CCC(=O)NNC(=S)Nc1ccccc1 (stereo unspecified),24%,·,-2%,1,28µM*,-11%
O=C1NC(=S)SC1=C1CCCC1,1%,-2,32µM*,-9,18µM*,?
Cc1noc2ncnc(Sc3ccc(Br)cc3)c12,81%,1,11%,0,-2%,12%
COc1ccccc1OCC(=O)NNc1c2ccccc2nc2ccccc12,-10%,·,?,-3,35µM*,?
Cc1nc(N=Nc2ccc(C(=O)O)cc2)c(COP(=O)(O)O)c(C=O)c1O,·,·,·,·,40µM*,·
Cc1c(N=c2scc(-c3ccccc3)n2C)c(=O)n(-c2ccccc2)n1C,4%,-4,?,1,-8%[59 µM],-19%
O=[N+]([O-])c1cc(-c2ccc(/C=N/n3cnnc3)o2)ccc1Cl,16%,·,-9%,-8,·,-22%
O=C(COC(=O)CSc1cccc2cccc(Cl)c12)Nc1ncc(C(F)(F)F)cc1Cl,-5%,-1,50µM*,-1,?,-35%
CCOc1ccc(CCNC(=O)C2CCN(C(=O)N(C)C)CC2)cc1OCC,10%,7,2%,7,-6%[59 µM],89µM*
O=C(COc1ccccc1)Nc1nnc(-c2ccco2)o1,15%,-7,18µM*,?,?,14µM*
COc1ccc(C(=O)NC(=S)N2CCN(c3ccccc3OC)CC2)cc1OC,32%,0,?,-3,·,-8%
Cc1cc(Cl)c(OCCn2ccnc2)c(Br)c1,?,6,?,-4,·,18µM*
CSc1cccc(NC(=S)N2CCCN(Cc3cccc(Cl)c3)C2)c1,0%,-19,25µM*,-11,5%[59 µM],?
C=CC(=O)N1CCCC(Nc2nc(Nc3ccc(N(C)C(=O)CC)cc3C)nc3nc[nH]c23)C1 (stereo unspecified),36%,?,·,-67*,·,-19%
Cc1csc2nc(COC(=O)c3ccc(NC(=O)C(C)C)cc3)cc(=O)n12,-1%,·,-7%,·,?,-21%
COc1ccc(-n2cc(-c3ccccc3)c3c(N4CCN(CCO)CC4)ncnc32)cc1,-9%,9,?,1,50µM*,?
O=C(Cc1ccc([N+](=O)[O-])cc1)Nc1ccc2c(c1)OCO2,23%,3,9%,1,10%,-1%
Cc1ccc(Nc2nc(=O)c3cc([N+](=O)[O-])ccc3s2)cc1,47%,·,1%,19,25%[59 µM],-1%
